# Compounds without any hit were thinned out: in the full panel of roughly 83,000, 20% have a hit.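 A percent growth of 40 corresponds to 60% growth inhibition; 0 means no net growth; -100 means all cells died. Active threshold: below 10.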 A number with no mark means an inactive call. Calls of active or inactive are those of the source.
# System: SW-620 colon
# Test: NCI-60 one-dose screen, 48 h (100 = growth as untreated, 0 = no growth, -100 = all killed)
# Conditions: 10 µM unless noted
# Protocol: Growth inhibition of the SW-620 human tumor cell line is measured as a screen for anti-cancer activity. Cells are grown in 96 well plates and exposed to the test compound for 48 hours. Compounds are tested at a single concentration, which is 10^-5 M for most compounds. The reported endpoint is percent growth (GI% or GIPRCNT), where numbers from 0 - 100% represent growth inhibition, and numbers from -100% - 0 represent cell death. For example, a value of 40 represents 60% growth inhibition. A value of 0 means no net growth occurred over the course of the experiment. A value of -40 indicates 40% of cells at the beginning of the experiment died by the end of the experiment. A value of -100 means all cells are dead at the end of the experiment.
# NCI-60 Human Tumor Cell Lines Screen was performed using the standard one-dose NCI protocol, which is described in more detail at https://dtp.cancer.gov/discovery_development/nci-60/default.htm.
# Compounds with GIPRCNT values below 10 were considered active. Activity score was based on GIPRCNT using the following formula: […]
# Score is 0 for GIPRCNT values of 100 or above, 50 for GIPRCNT values of 0, and 100 for GIPRCNT values of -100.
row,SMILES,growth
1,Cc1sc2c(c1C)C(c1ccc(Cl)cc1)=N[C@@H](CC(=O)OC(C)(C)C)c1nnc(C)n1-2,52.4%
2,COc1ccc(/C=C\c2cc(OC)c(OC)c(OC)c2)cc1OCC(=O)Nc1nc2ccc(OC(F)(F)F)cc2s1,25.1%
3,CCCCN1CCCC[C@@H]1C(=O)N[C@H](C(=O)N(C)[C@H](C[C@@H](OC(C)=O)c1nc(C(=O)NC2CCC(C(=O)OC)CC2)cs1)C(C)C)C(C)C (stereo not given in full),19.5%
4,CC12CC(=O)C3(SC#N)C(CCC4=CC(=O)CCC43C)C1CCC2=O (stereo not given),40.6%
5,O=C(NCCN1CC1)C(=O)NCCN1CC1,84.7%
6,CCOC(=O)C(Cc1ccc(N(CCCl)CCCl)cc1)NC(=O)C(CC(C)C)NC(C)=O (stereo not given),9.17% (active)
7,COC(=O)[C@@H](C)C[C@H](Cc1ccccc1)NC(=O)c1csc([C@@H](C[C@H](C(C)C)N(C)C(=O)C2(NC(=O)[C@H]3CCCCN3C)CCC2)OC(C)=O)n1,23%
8,CS(=O)(=O)CCN1CC2CCCC(C2)C1,111%
9,CC(=O)/C=C/c1ccc2c(c1)OCO2,106%
10,O=C1C(Cl)=C(N2CCOCC2)C(=O)c2ccccc21,-16.5% (active)
11,O=P(Oc1ccc(Cl)cc1)(N1CC1)N1CC1,89.3%
12,CC1(C)N=C(N)N=C(N)N1c1ccc(OCCCNC(=O)Nc2ccc(S(=O)(=O)F)cc2)c(Cl)c1,20.6%
13,CC(=O)C(c1c(O)c2ccccc2oc1=O)c1cc(=O)oc2c1ccc1ccccc12 (stereo not given),99%
14,C1CCC([PH+](C2CCCCC2)C2CCCCC2[PH+](C2CCCCC2)C2CCCCC2)CC1.O=C(C1[CH-]CCCC1)C1CCCC[N-]1.[Au] (stereo not given),2.27% (active)
15,CCOP(=O)(Nc1ccc2c(c1)/C(=N/NC(N)=S)c1ccccc1-2)OCC,115%
16,c1ccc(COc2ccc3[nH]cc(CCN(Cc4ccccc4)Cc4ccccc4)c3c2)cc1,90.5%
17,C[N+](C)(C)Cc1cc(Cl)ccc1O,97.9%
18,CC(=O)[C@H]1CC[C@H]2[C@@H]3CC[C@H]4C[C@H](N)CC[C@]4(C)[C@H]3CC[C@]12C,72.2%
19,CO[C@H]1CC[C@@]2(C)C(=CC[C@@H]3[C@@H]2CC[C@]2(C)C(=O)C(=O)C[C@@H]32)C1,100%
20,CC(C)(C)C(=O)OCOP(=O)(NCc1ccccc1)C1CCCN(O)C1=O (stereo not given),30.1%

row,SMILES,growth
1,C[C@@H]1C[C@@]2(C)[C@@H](CC[C@@H]3[C@@H]2CC[C@]2(C)C(=O)CC[C@@H]32)CC1=O,99.7%
2,Clc1ccc(COC(Cn2ccnc2)c2ccc(Cl)cc2Cl)cc1 (stereo not given),34.3%
3,COc1ccc(N(CC(=O)NCCC[Te]c2ccccc2)C(=O)CCSC2=C(C)C(=O)c3ccccc3C2=O)cc1,5.47% (active)
4,O=[N+]([O-])c1cnc[nH]1,104%
5,ClCCN(CCCl)c1ccc(/C=N\N=C\c2ccc(N(CCCl)CCCl)cc2)cc1,36.8%
6,CN[C@]1(c2ccccc2Cl)CCCC[C@H]1NCCCN1CCN(C)CC1,99.4%
7,[Cl][Hg][n]1c(-c2ccco2)nc2ccccc21,80.9%
8,CN1C(=O)C23CC4(C56CC78SSC(CO)(C(=O)N7C5Nc5ccccc56)N(C)C8=O)c5ccccc5NC4N2C(=O)C1(CO)SS3 (stereo not given),-78.5% (active)
9,COc1ccc(C/C(C)=C(\c2ccc(OCCN3CCOCC3)cc2)c2ccc(OC(=O)Cc3ccccc3)cc2)cc1,-63% (active)
10,O=C([O][Hg][CH2]C1COCC([CH2][Hg][O]C(=O)c2ccccc2)O1)c1ccccc1 (stereo not given),-91.2% (active)
11,CC[C@@H]1[C@@H](C)O[C@@](O)([C@@H](C)[C@H](O)[C@H](C)[C@H]2OC(=O)/C=C/C=C/[C@H](C)[C@@H]([C@@H](C)[C@@H](O)[C@H](C)[C@@]3(O)C[C@@H](O[C@H]4C[C@@H](O)[C@H](O)C(C)O4)[C@H](CC)[C@@H](C)O3)OC(=O)/C=C/C=C/[C@@H]2C)C[C@H]1O[C@@H]1C[C@@H](O)[C@H](O)C(C)O1 (stereo not given in full),-85.3% (active)
12,COC(=O)[C@@H](C)C[C@H](Cc1ccccc1)NC(=O)c1nc([C@@H](C[C@H](C(C)C)N(C)C(=O)[C@@H](NC(=O)[C@H]2CCCCN2C)C(C)C)OC(C)=O)sc1C(C)C,24.9%
13,CCC1CC(O)c2c(O)c3c(c(O)c2C1O)C(=O)c1cccc(O)c1C3=O (stereo not given) (tested in a mixture with another compound),-60.3% (active)
14,CCOP(=O)(Cc1ccc(C#N)cc1)OCC,99.9%
15,COC(=O)CCC1=C(C)c2cc3[n-]c(cc4nc(cc5[n-]c(cc1n2)c(CCC(=O)OC)c5C)C=C4C)cc3C.[Cd+2],25.3%
16,CC[C@H](NC(=O)[C@H]1CCCCN1C)C(=O)N(C)[C@H](C[C@@H](OC(C)=O)c1nc(C(=O)N[C@@H](Cc2ccccc2)C[C@H](C)C(=O)O)cs1)C(C)C,22.4%
17,COc1cc([N+](=O)[O-])c2nc(C)ccc2c1[N+](=O)[O-],72.7%
18,COc1cc(NC(C)CCCNC2CN3CCC2CC3)c2ncccc2c1 (stereo not given),72.6%
19,Nc1ccc(-c2nc3cc(F)ccc3[se]2)cc1F,97.2%
20,O=C1C2CCC1C(N1CCCC1)CC2 (stereo not given),99.5%

# Reference: PubChem BioAssay (NCI)
